Assay results: PubChem BioAssay (NCATS)
Results filed as inconclusive are left out. A call without a number means that no potency is given here. Active and inactive are the calls of the source. Calls come from the whole dose curve; as a rule, active = well fitted inhibition curve with a large enough effect; inconclusive = small, poorly fitted or top-dose-only effect; inactive = flat fitted curve, though single readings scatter.

Columns and labels:
Test in all cases: qHTS profiling for inhibitors of Plasmodium falciparum proliferation (AID 504749); note: nearly all actives have a fitted effect of over 60% in size
Settings in all cases: P. falciparum in erythrocytes, SYBR Green DNA, 72 h; series mostly up to 28.7 µM
[1] = test system: ATS95
Procedure, shortened: (§1)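 P. falciparum-infected erythrocytes (0.3% parasitemia, 2.5% hematocrit) incubated with compound 72 h at 37 C, 5% CO2. Parasite DNA detected by SYBR Green after lysis, overnight at room temperature; normalised to 0.29 uM artemisinin and DMSO.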

[2] = test system: C2A
Procedure, shortened: as §1

[3] = test system: CP185
Procedure, shortened: as §1

[4] = test system: CP191
Procedure, shortened: as §1

[5] = test system: CP192
Procedure, shortened: as §1

[6] = test system: CP194
Procedure, shortened: as §1

[7] = test system: CP201
Procedure, shortened: as §1

[8] = test system: CP203
Procedure, shortened: as §1

[9] = test system: CP211
Procedure, shortened: as §1

[10] = test system: CP215
Procedure, shortened: as §1
Potency is the fitted concentration of half-maximal effect.

SMILES	Potency [1]	Potency [2]	Potency [3]	Potency [4]	Potency [5]	Potency [6]	Potency [7]	Potency [8]	Potency [9]	Potency [10]
OCC(O)CN1CCN(c2ccccc2)CC1 (stereo unspecified)	inactive	inactive	inactive	inactive	inactive	inactive	inactive	inactive	inactive	inactive
O=S(=O)(O)NC1CCCCC1	inactive	inactive	inactive	inactive	inactive	inactive	inactive	inactive	inactive	inactive
CCOC(=O)c1ccc(O)cc1	inactive	inactive	inactive	inactive	inactive	inactive	inactive	inactive	inactive	inactive
O=C(Oc1ccccc1C(=O)O)c1ccccc1O	inactive	inactive	inactive	inactive	inactive	inactive	inactive	inactive	inactive	inactive
CCCCOC(=O)c1ccc(O)cc1	inactive	inactive	inactive	inactive	inactive	inactive	inactive	inactive	inactive	inactive
CC(O)CN(CCN(CC(C)O)CC(C)O)CC(C)O (stereo unspecified)	inactive	inactive	inactive	inactive	inactive	inactive	inactive	inactive	inactive	inactive
Cc1cccc(C)c1NC(=O)CN(CC(=O)O)CC(=O)O	inactive	inactive	inactive	inactive	inactive	inactive	inactive	inactive	inactive	inactive
C#CCN(C)Cc1ccccc1	inactive	inactive	inactive	inactive	inactive	inactive	inactive	inactive	inactive	–
Cc1cc(CC(=O)O)n(C)c1C(=O)c1ccc(Cl)cc1	inactive	inactive	inactive	inactive	inactive	inactive	inactive	inactive	inactive	inactive
NC(=O)NC(=O)Cc1ccccc1	inactive	inactive	inactive	inactive	inactive	inactive	inactive	inactive	inactive	inactive
CCCn1cnc2c1c(=O)n(CCCCC(C)=O)c(=O)n2C	inactive	inactive	inactive	inactive	inactive	inactive	inactive	inactive	inactive	inactive
Nc1ccc(S(=O)(=O)NC(=O)c2ccccc2)cc1	inactive	inactive	inactive	inactive	inactive	inactive	inactive	inactive	inactive	inactive
COc1ccc(Cl)cc1C(=O)NCCc1ccc(S(=O)(=O)NC(=O)NC2CCCCC2)cc1	inactive	inactive	inactive	inactive	inactive	inactive	inactive	inactive	inactive	–
NC(CSCC(=O)O)C(=O)O (stereo unspecified)	inactive	inactive	inactive	inactive	inactive	inactive	inactive	inactive	inactive	–
CCN(CC)CCSC(=O)C(c1ccccc1)c1ccccc1	inactive	inactive	inactive	inactive	inactive	inactive	inactive	inactive	inactive	inactive
C[C@](N)(Cc1ccc(O)cc1)C(=O)O	inactive	inactive	inactive	inactive	inactive	inactive	inactive	inactive	inactive	inactive
CC(C)(C)NCC(O)COc1ccc(NC(=O)NC2CCCCC2)cc1 (stereo unspecified)	inactive	inactive	inactive	inactive	inactive	inactive	inactive	inactive	inactive	inactive
CC(=O)Oc1ccc(C2(c3ccc(OC(C)=O)cc3)C(=O)Nc3ccccc32)cc1	inactive	inactive	inactive	inactive	inactive	inactive	inactive	inactive	inactive	inactive
C=Cc1c(C)c2cc3[nH]c(cc4nc(cc5nc(cc1[nH]2)C(C)=C5CCC(=O)O)C(CCC(=O)O)=C4C)c(C)c3C=C	inactive	inactive	inactive	inactive	inactive	inactive	inactive	inactive	inactive	inactive
Nc1nc2c(ncn2CCC(CO)CO)c(=O)[nH]1	inactive	inactive	inactive	inactive	inactive	inactive	inactive	inactive	inactive	inactive

SMILES	Potency [1]	Potency [2]	Potency [3]	Potency [4]	Potency [5]	Potency [6]	Potency [7]	Potency [8]	Potency [9]	Potency [10]
O=S(=O)(O)c1cc(I)c(O)c2ncccc12	inactive	inactive	inactive	inactive	inactive	inactive	inactive	inactive	inactive	inactive
CCCCCCCCCCCCOS(=O)(=O)O	inactive	inactive	inactive	inactive	inactive	inactive	inactive	inactive	inactive	inactive
CCCCN(CCCC)CC(O)c1cc(Cl)cc2c1-c1ccc(Cl)cc1/C2=C/c1ccc(Cl)cc1 (stereo unspecified)	12.6 nM (active)	44.7 nM (active)	31.6 nM (active)	28.2 nM (active)	47.8 nM (active)	47.8 nM (active)	151 nM (active)	19 nM (active)	53.6 nM (active)	42.6 nM (active)
COc1ccc2c(c1)C(=O)N(CCc1ccc(S(=O)(=O)NC(=O)NC3CCCCC3)cc1)C(=O)C2(C)C	inactive	inactive	inactive	inactive	inactive	inactive	inactive	inactive	inactive	inactive
Cc1c(Cl)cccc1Nc1ccccc1C(=O)O	inactive	inactive	inactive	inactive	inactive	inactive	inactive	inactive	inactive	inactive
CCOC(=O)[C@H](CCc1ccccc1)N[C@@H](C)C(=O)N1C(=O)N(C)C[C@H]1C(=O)O	inactive	inactive	inactive	inactive	inactive	inactive	inactive	inactive	inactive	inactive
Cn1c(=O)c2c(ncn2CC2OCCO2)n(C)c1=O	inactive	inactive	inactive	inactive	inactive	inactive	inactive	inactive	inactive	inactive
O=Cc1ccccc1C=O	inactive	inactive	inactive	inactive	inactive	inactive	inactive	inactive	inactive	–
O=C(O)[C@@H]1CSCN1	inactive	inactive	inactive	inactive	inactive	inactive	inactive	inactive	inactive	inactive
O=C1c2c(O)cccc2Cc2cccc(O)c21	inactive	inactive	inactive	inactive	inactive	inactive	inactive	inactive	inactive	inactive
O=C(CCCN1CCN(c2ccccn2)CC1)c1ccc(F)cc1	inactive	inactive	inactive	inactive	inactive	inactive	inactive	inactive	inactive	inactive
CCN(CC)CCNC(=O)c1cc(Cl)c(N)cc1OC	inactive	inactive	inactive	inactive	inactive	inactive	inactive	inactive	inactive	inactive
N[C@@H](CSCCCO)C(=O)O	inactive	inactive	inactive	inactive	inactive	inactive	inactive	–	inactive	inactive
NCC(=O)CCC(=O)O	inactive	inactive	inactive	inactive	inactive	inactive	inactive	–	inactive	inactive
CC1(C)CO[C@@H](CC(=O)O)CN1	inactive	inactive	inactive	inactive	inactive	inactive	inactive	–	inactive	inactive
CN1CCN(C2Cc3ccccc3Sc3ccc(Cl)cc32)CC1 (stereo unspecified)	inactive	inactive	inactive	inactive	inactive	–	inactive	–	inactive	–
CCCOC(=O)c1ccccc1	inactive	inactive	inactive	inactive	inactive	inactive	inactive	–	inactive	inactive
NC1CCN(c2cccc(Cl)n2)CC1	inactive	inactive	inactive	inactive	inactive	inactive	inactive	–	inactive	inactive
CC[C@@]1(c2ccccc2)NC(=O)N(C)C1=O	inactive	inactive	inactive	inactive	inactive	inactive	inactive	–	inactive	inactive
O=C(O)COc1nn(Cc2ccccc2)c2ccccc12	inactive	inactive	inactive	inactive	inactive	inactive	inactive	–	inactive	inactive
